Bioassay records from PubChem.
pS6 MEF inh: inhibitors of mTORC1 signaling in Tsc2-/- p53-/- MEF cells; hit rate 0.78% among 44,000; Tsc2-/- p53-/- MEF, phospho-rpS6 immunofluorescence/PI, 24 h; Potency, µM (series often up to 38.3 µM), for inactives: at the highest dose activity change, negative = inhibition, usual class: inhibitors;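 also: plate controls were DMSO for no effect and rapamycin for full effect; nearly all actives have a fitted effect of over 50% in size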
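Readout is phospho-S6 Alexa 488 signal normalized to PI per well, reported as % active cells with thresholds set from rapamycin (7.5 nM) and DMSO controls. Cells: Tsc2-/-, p53-/- MEFs, 24 hrs compound at 37 C; PI cell number serves as viability.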
SKOV3 invasion: blocks SKOV3ip1 adhesion and invasion in omental model. SKOV3ip1-GFP adhesion/invasion on 3D omental model, fluorescence. Potency, µM (top dose mostly 45.8 µM), for the others: at the top dose activity change, negative = inhibition, usual class: inhibitors. hit rate 0.1% among 46,000;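 also: plate controls were DMSO wells for no effect and tomatine positive control wells for full effect; nearly all actives have a fitted effect of over 65% in size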
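Primary human omental fibroblast/mesothelial 3D culture pre-formed 48 h. SKOV3ip1-GFP cells added with compounds (0.36-46 umol/L), incubated 2 h RT/16 h 37 C, fixed; GFP cells quantified at 488/509 nm.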
S16 viability: toxic to S16 Pmp22-F2sN Schwann cells | S16 Pmp22-F2sN Schwann cells viability, CellTiter-Glo, 24 h | Potency, µM (series often up to 57.5 µM), inactives show at the top dose activity change, negative = cytotoxicity, most hits filed as cytotoxic | hit rate 0.48% among 43,000 | AID 1508642; also: nearly all actives have a fitted effect of over 65% in size
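Viability was measured by CellTiter-Glo luminescence (15 min, room temperature). This followed 24 h at 37 °C of compound exposure (23 nL pin transfer) in S16 Pmp22-F2sN Schwann cells, 500-1,000 per well.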
p53null 32C tox: selectivity test: cytotoxicity in p53 null cells, permissive temperature. hit rate 0.62% among 55,000. Potency, µM (highest dose often 46.1 µM), for the others: at the top dose activity change, negative = cytotoxicity, actives largely listed as cytotoxic. H1299-neo p53 null cells, ATP luminescence, 24 h, 32C;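 also: 0% = DMSO only and -100% = full killing by 100 µM tamoxifen; nearly all actives have a fitted effect of over 55% in size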
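ATP-content luminescence in p53-null H1299-neo cells after 24 h compound exposure (up to 46 uM) at 32C permissive temperature; 0% and 100% killing set by DMSO and 100 uM tamoxifen; Hill-equation AC50.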
PMP22 txn prim: PMP22 gene transcription modulation | AID 1508649 | hit rate 2% among 43,000 | S16 Pmp22-F2sN Schwann cells (luciferase reporters placed in the Pmp22 gene), FLuc/NLuc coincidence luminescence, 24 h | Potency, µM (highest dose often 57.5 µM), inactives show at the top dose activity change, negative = inhibition, hits mostly inhibitors; active = clear falling dose curves in both reporters; inconclusive = both reporters move, but less clearly or upward; inactive = either reporter flat; the % is the NLuc reporter signal
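Reporter cells (S16 Pmp22-F2sN, 500–1,000 per well) exposed to compounds for 24 h, 37C, 5% CO2; lysis with FLuc read after 10 min, then Stop&Glo and NLuc read after 10 min.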
p53null 39C tox: selectivity test: cytotoxicity in p53 null cells, nonpermissive temperature; H1299 p53-null (neo) cells, 39C, ATPlite viability, 24 h; Potency, µM (titrated, usually from 46.1 µM), without a hit: top-dose activity, negative = cell killing, most hits filed as cytotoxic; hit rate 0.97% among 55,000; AID 904;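 also: 0% = DMSO only and -100% = full killing by 100 µM tamoxifen; nearly all actives have a fitted effect of over 50% in size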
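ATP-luminescence viability readout (ATPlite, 20 min RT) after 24 hr compound treatment at 39C of H1299-neo or H1299-p53A138V cells; titration up to 46 uM; normalized to DMSO and 100 uM tamoxifen; Hill-fit AC50.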
Starred values were filed as active, the others as inactive; i = inactive; ? = inconclusive; / = not tested or not shown; [ ] = another dose, or the depositor's remark. Rows were chosen to be rich in hits. Some 3.1% of all compounds tested hit in one or more screens of this group. Unless noted, calls follow the shape of the dose curve; as a rule, active = well fitted curve in the direction sought with a large enough effect; inconclusive = small, poorly fitted or top-dose-only effect, or another doubt; inactive = no such curve, though single readings can be large; an effect the other way counts as inactive or inconclusive. Unless noted, % is scaled to controls: 0 for no effect and ±100 for the full control effect; potency is read from the fitted curve at half-maximal effect.

SMILES | pS6 MEF inh | SKOV3 invasion | S16 viability | p53null 32C tox | PMP22 txn prim | p53null 39C tox
Cc1cnc(-c2cnc(NCCNc3ccc(C#N)cn3)nc2-c2ccc(Cl)cc2Cl)[nH]1 | / | -17% | / | / | / | /
Cc1c(Cl)cccc1-c1ccc(/C=C(\C#N)c2nc3ccccc3[nH]2)o1 | -29% | -22% | -10% | ? | ? | 10µM*
COC(=O)N1CCN(Cc2cccc(NC(=O)Nc3ccc(C)nc3)c2F)CC1 | / | 5% | / | / | / | /
COc1ccc(S(=O)(=O)NCC(c2ccco2)S(=O)(=O)c2cccs2)cc1F (centres undefined) | -5% | 7% | 13µM* | 3% | 15µM* | -27%
Cc1cccc(NC(=O)CSc2nc(-c3cccs3)cc(C(F)(F)F)c2C#N)c1 | -3% | -7% | ? | -20% | 15µM* | ?
COc1ccc2c(c1)CCc1c(C(=O)Nc3cnn(Cc4ccc(Cl)cc4Cl)c3)noc1-2 | -8% | -13% | 4% | 7% | -8% | -22%
N[C@@]1(C(=O)O)CS(=O)(=O)[C@H]2[C@H](C(=O)O)[C@H]21 | / | -15% | / | / | / | /
CCc1cccc(NC(=O)Cn2c(=O)n(CC(=O)NCCc3ccccc3)c(=O)c3ccccc32)c1 | 4% | 0% | -5% | 13µM* | ? | 13µM*
Cc1cc(F)ccc1S(=O)(=O)NCC(c1ccco1)S(=O)(=O)c1cccs1 (centres undefined) | 1% | ? | 16µM* | 6% | ? | 16%
CC(C)c1ccc(C2=CC(c3cccc(Cl)c3)n3c(nc4ccccc43)N2)cc1 (centres undefined) | -4% | -10% | -19% | 22µM* | ? | ?
Cc1ccccc1OCCn1c(=N)n(C(C)C)c2ccccc21 | 18µM* | ? | ? | 7% | ? | ?
CN(C)CC(C)(C)CNc1nn2c(-c3ccccc3)nnc2cc1C1CCC1 | / | -16% | / | / | / | /
O=C(Nc1cccc(C(F)(F)F)c1)c1cnn(-c2cccc(F)c2)c1C1CCNCC1 | 18µM* | i | -26% | 0% | -7% | -3%
O=c1cc(N2CCOCC2)oc2c(-c3cccc4c3sc3ccccc34)cccc12 | / | -29% | / | / | / | /
COc1ccc2[nH]cc(CCN=C(NC(=O)c3ccccc3OC)Nc3nc(C)cc(C)n3)c2c1 | -11% | -3% | ? | 10% | 14µM* | 1%
Cc1cc(C)cc(C(=O)Nc2nnc3n2CCS3)c1 | 0% | -14% | -25% | -9% | ? | 18%
O=C(O)[C@H](CC(=O)N1C[C@@H]2CCCC[C@H]2C1)Cc1ccccc1 | / | 9% | / | / | / | /
CCc1ccc(NC(=O)CSc2nc(=O)n(Cc3ccco3)c3c2CCC3)cc1 | -5% | 2% | -6% | 26% | ? | -15%
COc1ccc(N(C(=O)Cn2nnc3ccccc32)C(C(=O)NCc2ccccc2)c2ccc(F)cc2)cc1 (centres undefined) | 2% | -7% | 3% | -13% | -29% | -7%
Cc1cccc(NS(=O)(=O)c2ccc3nc(-c4ccccc4)[nH]c3c2)c1C | 1% | i | -13% | ? | ? | 11µM*
CC1(C)CC(=O)c2c(C(F)(F)F)nn(-c3ccc(C(N)=O)c(NC4CCC(OC(=O)CN)CC4)c3)c2C1 (centres undefined) | / | 18% | / | / | / | /
Cc1nc(Nc2n[nH]c3c2CN(C(=O)N[C@H](CN(C)C)c2ccccc2)C3(C)C)c2sccc2n1 | / | 30% | / | / | / | /
Cc1ccc2nc(-c3ccc(NC(=O)c4ccccc4S(C)(=O)=O)cc3)sc2c1 | 3% | i | 18% | -3% | ? | 22%
C[C@@H]1CN(CC(=O)Nc2ccc3c(c2)Cc2cccc(-c4cc(=O)cc(N5CCOCC5)o4)c2S3)C[C@H](C)O1 | / | 5% | / | / | / | /
CC(C)(C)c1cc(NC(=O)Nc2ccc(-c3cn4c(n3)sc3cc(OCCN5CCOCC5)ccc34)cc2)no1 | / | -25% | / | / | / | /
SMILES | pS6 MEF inh | SKOV3 invasion | S16 viability | p53null 32C tox | PMP22 txn prim | p53null 39C tox
O=c1[nH]c(=O)n([C@H]2C[C@@H](O)[C@@H](CO)O2)cc1C(F)(F)F | / | -2% | / | / | / | /
c1ccc(N2CCN(c3ncnc4c3nc3n4CCCC3)CC2)cc1 | 1% | 16% | ? | -11% | ? | -13%
COc1cc(Cl)c(C)cc1NC(=O)C1CCN(c2nc3ccccc3n3cccc23)CC1 | 15µM* | -2% | -6% | ? | ? | 32µM*
CC(C)COc1ccc(C(=O)NCC2(N3CCN(C)CC3)CCCCC2)cc1 | 16µM* | ? | ? | -5% | ? | -15%
CS(=O)(=O)N1CCc2c(-c3cnc(N)nc3)nc(N3CCOCC3)nc21 | / | 8% | / | / | / | /
COc1ccc(Cl)cc1NC(=O)c1c(NCc2cccnc2)sc2c1CCC(C)C2 (centres undefined) | 5.8µM* | -16% | ? | ? | ? | 5%
Cc1ccccc1OCC(O)Cn1c(=N)n(CCN2CCCCC2)c2ccccc21 (centres undefined) | 10µM* | ? | ? | -4% | ? | 20µM*
Cc1ccc(S(=O)(=O)C(CNC(=O)C(=O)NCCc2ccc(Cl)cc2)c2ccco2)cc1 (centres undefined) | -1% | 25% | -29% | 1% | -57% | -12%
Cc1ccc(S(=O)(=O)c2nnn3c2nc(NC2CCCCC2)c2sccc23)cc1C | 7.4µM* | 25% | ? | 4% | ? | 28%
CCCCN1C(=O)C(O)(CC(=O)c2ccc(C)cc2C)c2cc(Br)ccc21 (centres undefined) | ? | ? | ? | 50% | ? | ?
Cc1cc(N2CCN(C)CC2)nc2ccc(NC(=O)c3ccc(C(C)(C)C)cc3)cc12 | 5.8µM* | ? | ? | 25µM* | ? | 13µM*
COc1cc(Cl)c(NS(=O)(=O)c2ccc3c(c2)CC(C)N3C(=O)C2CCC2)c(OC)c1 (centres undefined) | -2% | -1% | ? | 19% | 12µM* | -9%
COc1cc(/C=C(\C#N)c2nc3ccc(C)cc3[nH]2)ccc1OCc1ccc(C)cc1 | ? | 6% | ? | ? | ? | 13µM*
Clc1cccc(N2CCN(c3ncnc4c3nc3n4CCCC3)CC2)c1 | -21% | i | ? | -11% | ? | -38%
CCOC(=O)N[C@@H]1CC[C@@H]2[C@@H](C1)C[C@H]1C(=O)O[C@H](C)[C@H]1[C@@H]2C=Cc1ccc(-c2cccc(F)c2)cn1 | / | 1% | / | / | / | /
Cc1cccc(OCCCSc2nc(-c3ccc(C(C)(C)C)cc3)nc3cc(=O)[nH]n23)c1C | -2% | i | 1% | 43% | -38% | 13µM*
Cc1ccc(CNC(=O)CN2C(=O)CSc3ccc(S(=O)(=O)N4CCCC4)cc32)cc1 | -4% | 3% | 4% | -10% | -4% | 13µM*
O=c1ncn2nc(Sc3ccc(F)cc3F)ccc2c1-c1c(Cl)cccc1Cl | / | -7% | / | / | / | /
